The text below walks through data of ChEMBL document CHEMBL3433997, “St. Jude Leishmania screening dataset” (2016).

For the test, the target named is Glucose transporter (Leishmania mexicana) (UniProt O61059). Description: ST_JUDE_LEISH: Cytotoxicity at 2uM final concentration against transgenic Leishmania Mexicana promastigotes LmGT2 that are glucose transport deficient and complemented with the L. Mexicana glucose transporter 2. Activity is measured by DNA content using SYBR green in vitro. It counts as functional.
The term inhibition denotes the relative decrease from the control value, in per cent. For the compound `O=C(NCCCN1CCCC1=O)NCc1ccccc1`, the inhibition is -0.11%.

In the case of `Cn1nc(-c2cccc(CN[C@@H]3CCc4ccc(O)cc43)c2)c2cnc(NC3CCCC3)nc21`, the inhibition turned out to be 4.68%.

Turning to `COc1ccc(NC(=O)N2CCc3ccc(OCCN(C(C)C)C(C)C)cc32)cc1C(F)(F)F`, the inhibition came to 5.73%.

On to `Cc1ccc(NC(=O)NC2CCN(CCCCCNC(=O)C3CC3c3ccc(Cl)c(Cl)c3)CC2)cc1` (stereo not given), for which the inhibition was -3.29%.

As to `NC(=O)C1CCN(Cc2ccc(-c3ccc(-c4nc5cc(C(F)(F)F)ccc5[nH]4)s3)cc2)CC1`, the inhibition came out at 4.69%.

With `Nn1c(=O)oc2ccc(Cl)cc2c1=O`, the inhibition was 10%.

As for `CC(C)C1C(O)=C(c2ccc3ccccc3c2)C(=O)N1Cc1ccsc1` (stereo not given), the inhibition stood at 2.54%.

As to `COc1ccc(-c2csc3ncnc(Cl)c23)cc1OC`, the inhibition was -0.23%.

For `O=C(Nc1cccc(CN2CCCN(Cc3cccc(Cl)c3)CC2)c1)c1ccc(Cl)c(Cl)c1`, the inhibition came to 4.28%.

With `COc1cc(Cc2cnc(N)nc2N)cc(OC(C)C)c1OC`, the inhibition is -0.54%.

For `CC(CN1CCN(C)CC1)C(=O)Nc1cccc(-c2ccc(-c3nc4cc(F)ccc4[nH]3)cc2)c1` (stereo not given), the inhibition is 2.7%.

Take `CCOC(=O)CCCc1cc(NC2CCN(C)CC2)nc(Nc2ccc(OC)cc2)n1`: the inhibition was found to be 1.72%.

On to `Cc1cccc2nc(-c3ccc(-c4ccc(NC(=O)NC5CC5c5ccccc5)cc4)cc3)[nH]c12` (stereo not given), for which the inhibition came out at 4.78%.

For `CC(NC(=O)NC1CCC(CCN2CCCc3ccccc32)CC1)c1cccc2ccccc12` (stereo not given), the inhibition was -1.84%.

Take `CC1CCC2(CC1)N=C(N)N=C(N)N2OCc1cc2ccccc2c2ccccc12` (stereo not given): the inhibition worked out at 2.97%.

Regarding `N=C(N)NN=CC(=O)Nc1cccc(C(F)(F)F)c1`, the inhibition is -1.62%.

Take `COc1cc(Cc2cnc(N)nc2N)ccc1OCc1ccc(NC(C)=O)cc1`: the inhibition was found to be 3.61%.

For the compound `Cc1ccc(C(NC(=O)Cc2ccccc2)c2ccc3cccnc3c2O)cc1` (stereo not given), the inhibition came out at 0.77%.

With `Cc1cc(CNCCCCCNCc2ccc(Cl)cc2)ccc1O`, the inhibition amounted to 2.91%.

For `Cn1cncc1-c1ccc2ncnc(Nc3ccc4c(cnn4Cc4ccccc4)c3)c2c1`, the inhibition turned out to be 1.22%.

Turning to `CNS(=O)(=O)Cc1ccc(Nc2nccc(Nc3cccc4c3cnn4C(=O)Nc3ccccc3)n2)cc1`, the inhibition came out at 3.72%.

Turning to `N#Cc1ccc(-c2cnc3ccc(NCCc4cccnc4)nn23)cc1`, the inhibition turned out to be 0.25%.

For `Cc1c(S(=O)(=O)Nc2cccc(CCN3CCCCC3CCN3CCCC3)c2)sc2ccc(Cl)cc12` (stereo not given), the inhibition was -0.62%.

As to `CN(C)CCC1CCCc2ccc(NC(=O)Nc3cccc(Cl)c3Cl)cc21` (stereo not given), the inhibition was determined as 1.03%.

On to `O=C(Cc1ccc[n+]([O-])c1)Nc1cccc(-c2cccc(-c3nc4cc(C(F)(F)F)ccc4[nH]3)c2)c1`, for which the inhibition came out at 5.03%.

With `CCNc1cc(C(=O)N[C@@H](Cc2ccccc2)[C@H](O)CNCCC(C)c2ccccc2)cc(N2CCCC2=O)c1` (stereo not given in full), the inhibition amounted to 1.33%.

Regarding `CC1(C)N=C(N)N=C(Nc2ccc(F)c(F)c2)N1`, the inhibition was -0.02%.

On to `Cc1cc(N)nc2ccc(-c3cccc(CN)c3)cc12`, for which the inhibition is -2.14%.

`CC(=O)NC(c1cccs1)c1cc(Cl)c2cccnc2c1O` (stereo not given): the inhibition is 7.85%.

`CC(=O)Nc1cccc(C(=O)Nc2cccc(-c3ccc(-c4nc5cc(F)ccc5[nH]4)cc3)c2)c1`: the inhibition came to 1.46%.

As for `Cc1ccc2c(=NN=CC=Cc3ccccc3)cc(C)[nH]c2c1`, the inhibition was 2.88%.

On to `Cc1noc(C)c1-c1cccc(CNCc2ccc(-c3ccc(-c4nc5cc(C(F)(F)F)ccc5[nH]4)s3)cc2)c1`, for which the inhibition came out at 0.04%.

As to `N#Cc1ccc2c(c1)CCN(CCC1CCC(NC(=O)/C=C/c3ccc4[nH]ccc4c3)CC1)CC2` (stereo not given), the inhibition was 0.13%.

Take `Cc1ccc(-c2cnc3[nH]cc(-c4ccc(C(=O)O)c(C)c4)c3c2)cc1C`: the inhibition stood at 1.64%.

On to `N=C(NCCc1ccccc1Cl)c1ccc2ccccc2c1`, for which the inhibition was -2.06%.

Regarding `Nc1ncc(-c2cccc(CCN3CCOCC3)c2)cc1-c1nc2cc(Br)ccc2[nH]1`, the inhibition is 11.8%.

Regarding `CC(C)(C)C(=O)Nc1c(-c2cc(=O)oc3cc4c(cc23)CCC4)oc2ccccc12`, the inhibition worked out at 5.42%.

On to `COc1ccc(OC)c2c1CCN(C)C2Cc1cccc2ccccc12` (stereo not given), for which the inhibition worked out at 1.61%.

As to `Cc1ccc(C2CC(=O)CC(c3ccccn3)C2[N+](=O)[O-])cc1` (stereo not given), the inhibition is -0.46%.

Consider `CC1(C)N=C(N)N=C(N)N1OCc1cccc(C#N)c1`, for which the inhibition was 1.5%.
